Test results published in PubChem BioAssay (Tox21).
Inconclusive results are not listed. The source made the active and inactive calls. Unless noted, the call rests on the fitted dose curve; in most records, active means well fitted curve in the direction sought with a large enough effect in the repeat runs; inconclusive means weak or mixed curves; inactive means no such curve, though single readings can be large; an effect the other way counts as inactive or inconclusive.

Key:
[1] = qHTS assay to identify small molecule agonists of the peroxisome proliferator-activated receptor delta (PPARd) signaling pathway - cell viability counter screen (AID 743211); further: nearly all actives have a fitted effect of over 55% in size
In short: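 In the same wells used for beta-lactamase reporter measurement, cytotoxicity is scored by CellTiter-Glo. HEK293H PPARd-bla cells receive compound for 17 h at 37C following a 5 h settling period.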

[2] = biological target: Peroxisome proliferator-activated receptor delta (Homo sapiens) (UniProt Q03181); experiment: qHTS assay to identify small molecule agonists of the peroxisome proliferator-activated receptor delta (PPARd) signaling pathway (AID 743212; calls by dose curve)
In short: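 Quantitative high-throughput agonist screen in a HEK293H beta-lactamase reporter line under UAS control. Compounds in DMSO, at 37 C. Fluorescence read after 2 h with FRET substrate at room temperature.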

[3] = biological target: Peroxisome proliferator-activated receptor delta (Homo sapiens) (UniProt Q03181); experiment: qHTS assay to identify small molecule antagonists of the peroxisome proliferator-activated receptor delta (PPARd) signaling pathway (AID 743215; active means well fitted inhibition curve with a large enough effect in the signal ratio in the repeat runs, not every such curve was filed as active; the % refers to the signal ratio;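 further: cells stimulated with agonist L165041 at 300 nM final during compound exposure; series mostly up to about 62 µM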)
In short: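 PPARd UAS-bla HEK293H cells were pre-incubated 5 h at 37 C, then given test compounds in DMSO plus agonist L165041 (300 nM final). After 17 h at 37 C, beta-lactamase FRET substrate was added; fluorescence read after 2 h at room temperature.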

[4] = biological target: Bile acid receptor (Homo sapiens) (UniProt Q96RI1); experiment: qHTS assay to identify small molecule antagonists of the farnesoid-X-receptor (FXR) signaling pathway (AID 743217; active means well fitted inhibition curve with a large enough effect in the signal ratio in the repeat runs, not every such curve was filed as active; the % refers to the signal ratio)
In short: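 FXR-UAS-bla HEK 293T cells pre-incubated 5 h at 37 °C, then exposed to compounds with chenodeoxycholic acid (50 uM final) for 16 h at 37 °C. Beta-lactamase reporter read by LiveBLAzer B/G FRET substrate fluorescence after 2 h at room temperature.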

[5] = qHTS assay to identify small molecule agonists of the farnesoid-X-receptor (FXR) signaling pathway - cell viability counter screen (AID 743218); further: nearly all actives have a fitted effect of over 45% in size
In short: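 FXR-UAS-bla HEK 293T cells, plated 5 h at 37 C, were exposed to compounds for 16 h at 37 C. CellTiter-Glo was then added to the same wells as the bla readout; luminescence read after 30 min at room temperature.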

[6] = biological target: Bile acid receptor (Homo sapiens) (UniProt Q96RI1); experiment: qHTS assay to identify small molecule agonists of the farnesoid-X-receptor (FXR) signaling pathway (AID 743220; active means well fitted activation curve with a large enough effect in the signal ratio in the repeat runs, not every such curve was filed as active; the % refers to the signal ratio)
In short: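 Beta-lactamase reporter under UAS control in GeneBLAzer FXR HEK 293T cells (5000/well) measured with LiveBLAzer FRET substrate after 2 h at room temperature. Compound exposure lasted 16 h at 37C.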

[7] = qHTS assay to identify small molecule antagonists of the farnesoid-X-receptor (FXR) signaling pathway - cell viability counter screen (AID 743221; active means well fitted cell-killing curve with a large enough effect in the repeat runs, not every such curve was filed as active; further: nearly all actives have a fitted effect of over 50% in size)
In short: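 Here viability was scored by luminescence after CellTiter-Glo addition to wells already read for beta-lactamase. Prior treatment: compound plus CDCA (50 uM final), 16 h, 37 C, HEK 293T FXR-bla cells.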

[8] = biological target: Vitamin D3 receptor (Homo sapiens) (UniProt P11473); experiment: qHTS assay to identify small molecule agonists of the vitamin D receptor (VDR) signaling pathway (AID 743222; calls by dose curve)
In short: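 VDR-bla cells were plated 4 h at 37C/5% CO2, then exposed to compounds in DMSO for 16 h. After LiveBLAzer B/G FRET substrate addition and 2 h at room temperature, beta-lactamase reporter fluorescence was read.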

[9] = biological target: Vitamin D3 receptor (Homo sapiens) (UniProt P11473); experiment: qHTS assay to identify small molecule antagonists of the vitamin D receptor (VDR) signaling pathway (AID 743223; active means well fitted inhibition curve with a large enough effect in the signal ratio in the repeat runs, not every such curve was filed as active; the % refers to the signal ratio)
In short: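 Inhibition of agonist-driven VDR signalling is scored in VDR-bla cells: 3 nM final 1alpha,25-dihydroxyvitamin D3 plus compound, 16 h at 37C, then beta-lactamase detection by FRET substrate fluorescence after 2 h.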

[10] = qHTS assay to identify small molecule antagonists of the peroxisome proliferator-activated receptor delta (PPARd) signaling pathway - cell viability counter screen (AID 743213); further: nearly all actives have a fitted effect of over 50% in size
In short: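 Cytotoxicity counter screen: CellTiter-Glo luminescence read 30 min after addition, in the same wells as the reporter assay. There, PPARd UAS-bla HEK293H cells (3000/well) were treated 17 h at 37 C with compound and 300 nM L165041.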

Measured: Potency

Bile acid receptor (Homo sapiens), sequence (Q96RI1 whole entry, looked up): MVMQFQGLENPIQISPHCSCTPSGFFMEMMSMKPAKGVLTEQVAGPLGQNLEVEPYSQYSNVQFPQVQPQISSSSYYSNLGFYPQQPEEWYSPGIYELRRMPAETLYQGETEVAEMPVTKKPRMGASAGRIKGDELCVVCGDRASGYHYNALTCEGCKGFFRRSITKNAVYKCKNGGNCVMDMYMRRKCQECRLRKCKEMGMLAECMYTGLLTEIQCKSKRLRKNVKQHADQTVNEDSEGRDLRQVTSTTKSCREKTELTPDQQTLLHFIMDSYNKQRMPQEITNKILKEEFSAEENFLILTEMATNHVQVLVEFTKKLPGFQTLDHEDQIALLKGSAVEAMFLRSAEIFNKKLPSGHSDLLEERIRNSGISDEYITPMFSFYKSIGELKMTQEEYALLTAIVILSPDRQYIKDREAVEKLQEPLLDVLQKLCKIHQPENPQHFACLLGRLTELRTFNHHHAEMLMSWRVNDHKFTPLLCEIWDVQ
Vitamin D3 receptor (Homo sapiens), sequence (P11473 whole entry, looked up): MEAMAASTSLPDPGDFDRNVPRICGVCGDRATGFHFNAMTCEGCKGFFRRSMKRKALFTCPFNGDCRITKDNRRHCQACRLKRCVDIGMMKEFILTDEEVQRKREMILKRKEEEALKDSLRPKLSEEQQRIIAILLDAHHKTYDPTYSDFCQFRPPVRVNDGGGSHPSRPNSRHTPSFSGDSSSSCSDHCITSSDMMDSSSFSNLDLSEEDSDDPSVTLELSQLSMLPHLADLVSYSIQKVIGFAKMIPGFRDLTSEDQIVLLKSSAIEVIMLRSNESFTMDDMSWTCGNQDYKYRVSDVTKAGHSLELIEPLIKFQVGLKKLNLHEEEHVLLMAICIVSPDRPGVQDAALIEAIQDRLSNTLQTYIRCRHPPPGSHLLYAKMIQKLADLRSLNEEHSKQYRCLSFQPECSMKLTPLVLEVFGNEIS
Peroxisome proliferator-activated receptor delta (Homo sapiens), sequence (Q03181 whole entry, looked up): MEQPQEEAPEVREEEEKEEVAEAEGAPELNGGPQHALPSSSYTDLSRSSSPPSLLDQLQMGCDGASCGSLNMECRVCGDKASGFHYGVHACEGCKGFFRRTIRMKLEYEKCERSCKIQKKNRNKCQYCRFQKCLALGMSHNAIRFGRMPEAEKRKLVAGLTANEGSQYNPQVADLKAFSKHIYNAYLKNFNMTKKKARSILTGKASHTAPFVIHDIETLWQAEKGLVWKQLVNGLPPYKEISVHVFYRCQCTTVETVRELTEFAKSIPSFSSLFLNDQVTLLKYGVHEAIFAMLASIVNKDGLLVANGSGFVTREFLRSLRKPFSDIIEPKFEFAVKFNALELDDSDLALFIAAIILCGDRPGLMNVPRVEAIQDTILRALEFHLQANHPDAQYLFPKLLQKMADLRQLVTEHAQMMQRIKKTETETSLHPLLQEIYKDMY

CN1CCC(=C2c3ccccc3CC(=O)c3sccc32)CC1
not listed: [10]
inactive: all other assays above

O=C1CCCN1C1CCCCC1
inactive: [1] | [10] | [4] | [5] | [6] | [7]

CN1CCCC1
not listed: [2] | [3] | [9]
inactive: all other assays above
